PubChem BioAssay (EPA / NIEHS)
Activity calls are given as the source filed them. How the source made its calls: active means hit-call score of the fitted dose curve at least 0.9, where 1 is the maximum; inactive means score below 0.9.

The compounds below were run against Heat shock factor protein 1 (Homo sapiens) (UniProt Q00613) (assay: ATG_HSE_CIS: Attagene CIS-FACTORIAL HepG2 Assay for human Heat Shock Transcription Factor 1 (HSE) (AID 2282953)). Settings: HepG2 HSE cis-reporter, Attagene RNA transcription; actives raise or lower the signal.
Chain of Heat shock factor protein 1 (Homo sapiens) (Q00613 whole entry, looked up): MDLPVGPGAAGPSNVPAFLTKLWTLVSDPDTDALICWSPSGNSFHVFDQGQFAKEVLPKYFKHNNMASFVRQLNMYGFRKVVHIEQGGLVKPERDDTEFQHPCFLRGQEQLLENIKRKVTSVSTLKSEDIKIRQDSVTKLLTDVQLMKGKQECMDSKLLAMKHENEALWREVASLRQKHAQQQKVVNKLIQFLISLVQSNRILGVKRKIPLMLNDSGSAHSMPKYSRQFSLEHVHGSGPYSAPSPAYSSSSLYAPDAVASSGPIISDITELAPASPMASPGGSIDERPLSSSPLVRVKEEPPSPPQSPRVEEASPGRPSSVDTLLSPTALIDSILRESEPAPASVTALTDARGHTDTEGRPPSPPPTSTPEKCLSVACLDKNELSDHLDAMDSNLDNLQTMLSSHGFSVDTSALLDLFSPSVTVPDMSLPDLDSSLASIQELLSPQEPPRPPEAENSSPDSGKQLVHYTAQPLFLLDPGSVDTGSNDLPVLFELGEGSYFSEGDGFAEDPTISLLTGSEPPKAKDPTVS
Protocol: ATG_CIS is a cell-based, multiplexed-readout assay that uses HepG2, a human liver cell line, with measurements taken at 24 hours after chemical dosing in a 24-well plate.ATG_HSE_CIS is one of 52 assay component(s) measured or calculated from the ATG_CIS assay. It is designed to make measurements of mRNA induction, a form of inducible reporter, as detected with fluorescence intensity signals by Reverse transcription polymerase chain reaction (RT-PCR) and Capillary electrophoresis technology.Data from the assay component ATG_HSE_CIS was analyzed into 1 assay endpoint. This assay endpoint, ATG_HSE_CIS, was analyzed with bidirectional fitting relative to DMSO as the negative control and baseline of activity. Using a type of inducible reporter, measures of mRNA for gain or loss-of-signal activity can be used to understand the reporter gene at the transcription factor-level as they relate to the gene HSF1. Furthermore, this assay endpoint can be referred to as a primary readout, because this assay has produced multiple assay endpoints where this one serves a reporter gene function. To generalize the intended target to other relatable targets, this assay endpoint is annotated to the dna binding intended target family, where the subfamily is heat shock protein.
Human liver HepG2 cells are transiently transfected with multiple reporter transcription units (MRTUs) in 6-well plates using FuGene 6 reagent (Roche; 3 ml FuGene/1 mg DNA). The MRTU constructs are regulated by a cis-regulating element (promoter). […] A major difference between the CIS and TRANS system is that in CIS activities of endogenous TFs are measured, whereas the TRANS assay evaluates changes in activities of exogenous, chimeric NR-Gal4 proteins. […] At the end of 24 hour incubation, total RNA was isolated using TriZol reagent (Invitrogen). The isolated RNA is then reverse-transcribed using oligo(dT) primer and Mo-MLV reverse transcriptase (Invitrogen) with DNAse I (Ambion) treatment for 30 min. The one-tenth of the produced cDNA was amplified by PCR using Taq DNA polymerase (Invitrogen) and two reporter sequence-specific primers. The PCR products were fluorescently labeled by primer extension with 6-arboxyfluorescein (6-FAM) 5'-labeled reporter sequence-specific primer (2 min at 95 C, 20 s at 68 C and 10 min at 72 C) and these products were digested with 5U of HpaI (New England Biolabs) for 2h at 37 C. The fragments were purified using Qiaquick PCR columns (Qiagen), analyzed on an ABI 3130xL genetic analyzer (Applied Biosystems) with peak positions identified by using a set of X-rhodamine (ROX)-labeled MapMarker1000 molecular weight standards (BioVentures). The raw capillary electrophoresis data was processed using Attagraph software (Attagene).
With `COc1cccc(C(=O)NN(C(=O)c2cc(C)cc(C)c2)C(C)(C)C)c1C` the outcome was “inactive”. In the case of `CSc1nc(NC(C)C)nc(NC(C)C)n1`, the outcome was “inactive”. In the case of `CN(C)NC(=O)CCC(=O)O`, the outcome was “inactive”. In the case of `CCOP(=S)(OCC)SCCSCC`, the outcome was “inactive”. For `CCC(CC)Nc1c([N+](=O)[O-])cc(C)c(C)c1[N+](=O)[O-]`, the outcome was “inactive”. For `Nc1nc(N)nc(NC2CC2)n1`, the outcome was “inactive”. In the case of `COP(=O)(OC)OC(Br)C(Cl)(Cl)Br` (stereo not given), the outcome was “inactive”. With `CCc1cnc(C2=NC(C)(C(C)C)C(=O)N2)c(C(=O)O)c1` (stereo not given) the outcome was “inactive”. In the case of `CCCCN(CC)c1c([N+](=O)[O-])cc(C(F)(F)F)cc1[N+](=O)[O-]`, the outcome was “inactive”. For `CC(C)=CC1C(C(=O)OCN2C(=O)C3=C(CCCC3)C2=O)C1(C)C` (stereo not given), the AC50 was 93.9 µM (active). For `CCOP(=S)(OCC)Oc1cc(C)nc(C(C)C)n1`, the outcome was “inactive”. `CNC(=O)Oc1cccc2c1OC(C)(C)O2` was tested, and the outcome was “inactive”. With `S=C1NCCN1` the outcome was “inactive”. With `COP(=O)(OC)SCn1c(=O)oc2cc(Cl)cnc21` the outcome was “inactive”. In the case of `Cc1cc(C2CC2)nc(Nc2ccccc2)n1`, the outcome was “inactive”. With `FC(F)C(F)(F)OCC(Cn1cncn1)c1ccc(Cl)cc1Cl` (stereo not given) the AC50 was 81.4 µM (active). With `COc1cc(OC)nc(Sc2cccc(Cl)c2C(=O)O)n1` the outcome was “inactive”. In the case of `CCC(=O)Nc1ccc(Cl)c(Cl)c1`, the outcome was “inactive”. In the case of `Cc1ccn2nc(S(=O)(=O)Nc3c(F)cccc3F)nc2n1`, the outcome was “inactive”. In the case of `CSC1=N[C@@](C)(c2ccccc2)C(=O)N1Nc1ccccc1`, the outcome was “inactive”. With `C[Si](Cn1cncn1)(c1ccc(F)cc1)c1ccc(F)cc1` the AC50 was 85.6 µM (active). For `O=c1ccc(=O)[nH][nH]1`, the outcome was “inactive”. `CCOP(=S)(OCC)Oc1ccc2c(C)c(Cl)c(=O)oc2c1` was tested, and the outcome was “inactive”. `CC1(C(=O)Nc2ccc(O)c(Cl)c2Cl)CCCCC1` was tested, and the outcome was “inactive”. `COP(=O)(OC)C(O)C(Cl)(Cl)Cl` (stereo not given) was tested, and the outcome was “inactive”. With `CCOC(=O)CC(SP(=O)(OC)OC)C(=O)OCC` (stereo not given) the outcome was “inactive”. `CNC(=O)ON=C(SC)C(=O)N(C)C` was tested, and the outcome was “inactive”. In the case of `CCc1cccc(C)c1N(C(=O)CCl)C(C)COC` (stereo not given), the outcome was “inactive”. For `CSc1nnc(C(C)(C)C)c(=O)n1N`, the outcome was “inactive”. For `CCOP(=S)(OCC)OC(Cl)C(Cl)(Cl)Cl` (stereo not given), the outcome was “inactive”. `CC(C1CC1)C(O)(Cn1cncn1)c1ccc(Cl)cc1` (stereo not given) was tested, and the outcome was “inactive”. `C[N+]1(C)CCCCC1` was tested, and the outcome was “inactive”. For `CN(C)[C@@H]1C(=O)C(C(N)=O)=C(O)[C@@]2(O)C(=O)C3=C(O)c4c(O)cccc4[C@@](C)(O)[C@H]3[C@H](O)[C@@H]12`, the outcome was “inactive”. With `CCCCOC(=O)c1ccccc1C(=O)O` the outcome was “inactive”. `CC(Oc1cccc(Cl)c1)C(=O)O` (stereo not given) was tested, and the outcome was “inactive”. With `Cc1nn(-c2cc(NS(C)(=O)=O)c(Cl)cc2Cl)c(=O)n1C(F)F` the outcome was “inactive”. `CNC(=O)ON=C(C)SC` was tested, and the outcome was “inactive”. `CCC(=NOC/C=C/Cl)C1=C(O)CC(C2CCOCC2)CC1=O` (stereo not given) was tested, and the outcome was “inactive”. For `CNc1cnn(-c2cccc(C(F)(F)F)c2)c(=O)c1Cl`, the AC50 was 10.4 µM (active). In the case of `O=C(O)c1cc(Oc2ccc(C(F)(F)F)cc2Cl)ccc1[N+](=O)[O-]`, the outcome was “inactive”.
